Test results reported in PubChem BioAssay AID1159580 (chemical genetic matrix, 2015).
Where “and” joins values, the source holds several entries; their conditions need not be identical. Equal entries are not always repeated. The campaign covered roughly 5,500 compounds. About 2,000 (36%) were called active. Not shown: some 18% with an inconclusive outcome. Rule as the data show it: active = normalized growth mostly below about 0.91 (no sharp cut-off); inconclusive = no clear call, values can overlap the other calls; inactive = mostly above about 0.92. Some of the results follow.

Assay: chemical genetic growth profiling, strain panel (AID 1159580);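 also: tested at 20 µM; growth read once vehicle control cultures reached saturation at 30 °C; 1 = growth at the plate median or of vehicle wells; lower values mean less growth of the strain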
Settings: S. cerevisiae deletion strains, growth OD

Measured: normalized growth

CN1CCC(OC(c2ccccc2)c2ccccc2)CC1
inactive: locus YAL013W, strain DEP1, hits give low values 0.98 | locus YAL021C, strain ccr4, hits give low values 0.974 | locus YAL026C, strain drs2, hits give low values 0.972 | locus YAL030W, strain snc1, hits give low values 0.987 | locus YBL061C, strain skt5, hits give low values 1 | locus YBR009C, strain hhf1, hits give low values 0.983 | locus YBR021W, strain FUR4, hits give low values 0.985 | locus YBR023C, strain chs3, hits give low values 1.02 | locus YBR171W, strain sec66, hits give low values 0.99 | locus YBR229C, strain ROT2, hits give low values 0.977 | locus YBR231C, strain swc5, hits give low values 0.976 | locus YBR279W, strain paf1, hits give low values 1.01 | locus YCL011C, strain gbp2, hits give low values 0.998 | locus YCL016C, strain dcc1, hits give low values 1.04 | locus YCL029C, strain bik1, hits give low values 0.995 | locus YCL061C, strain MRC1, hits give low values 1 | locus YCL069W, strain vba3, hits give low values 0.973 | locus YCR088W, strain abp1, hits give low values 0.989 | locus YDL005C, strain med2, hits give low values 0.975 | locus YDL035C, strain GPR1, hits give low values 1.03 | locus YDL040C, strain nat1, hits give low values 0.975 | locus YDL074C, strain BRE1, hits give low values 0.976 | locus YDL101C, strain DUN1, hits give low values 0.973 | locus YDL134C, strain PPH21, hits give low values 1.02 | locus YDL185W, strain tfp1, hits give low values 0.984 | locus YDL192W, strain arf1, hits give low values 0.983 | locus YDR001C, strain nth1, hits give low values 0.984 | locus YDR069C, strain doa4, hits give low values 0.977 | locus YDR101C, strain arx1, hits give low values 0.987 | locus YDR137W, strain rgp1, hits give low values 1.03 | locus YDR159W, strain sac3, hits give low values 0.969 | locus YDR162C, strain NBP2, hits give low values 1.01 | locus YDR195W, strain ref2 0.973 | locus YDR297W, strain sur2, hits give low values 0.988 | locus YDR318W, strain mcm21, hits give low values 0.978 | locus YDR334W, strain swr1, hits give low values 0.982 | locus YDR335W, strain msn5, hits give low values 0.996 | locus YDR388W, hits give low values 0.992 | locus YDR392W, strain spt3, hits give low values 0.935 | locus YDR502C, strain sam2, hits give low values 1.01 | locus YEL003W, strain gim4, hits give low values 0.956 | locus YEL037C, strain rad23, hits give low values 0.97 | locus YEL061C, strain CIN8 (second series), hits give low values 0.965 | locus YEL061C, strain CIN8, hits give low values 0.995 | locus YER015W, strain faa2, hits give low values 0.99 | locus YER016W, strain bim1, hits give low values 0.977 | locus YER110C, hits give low values 0.972 | locus YER111C, strain swi4, hits give low values 0.984 | locus YER155C, strain BEM2 (second series), hits give low values 0.977 | locus YER155C, strain BEM2, hits give low values 0.988 | locus YER167W, strain BCK2, hits give low values 0.99 | locus YFR010W, strain ubp6, hits give low values 0.963 | locus YGL078C, strain dbp3, hits give low values 0.985 | locus YGL086W, strain mad1, hits give low values 0.987 | locus YGL167C, strain pmr1, hits give low values 1 | locus YGL173C, strain kem1, hits give low values 0.994 | locus YGL227W, strain vid30, hits give low values 0.983 | locus YGL240W, strain doc1, hits give low values 0.982 | locus YGL248W, strain PDE1, hits give low values 0.964 | locus YGL253W, strain hxk2, hits give low values 0.987 | locus YGR078C, strain PAC10, hits give low values 0.985 | locus YGR135W, strain pre9, hits give low values 0.951 | locus YGR252W, strain gcn5, hits give low values 0.925 | locus YHR013C, strain ard1, hits give low values 0.994 | locus YHR027C, strain rpn1, hits give low values 0.993 | locus YHR030C, strain SLT2, hits give low values 0.998 and 0.996 | locus YHR079C, strain IRE1 (second series), hits give low values 0.991 | locus YHR079C, strain IRE1, hits give low values 1.02 | locus YHR094C, strain hxt1, hits give low values 0.998 | locus YHR129C, strain ARP1, hits give low values 0.99 | locus YHR142W, strain chs7, hits give low values 1.01 | locus YHR200W, strain rpn10, hits give low values 0.987 | locus YIL066C, strain RNR3, hits give low values 1.01 | locus YIL073C, strain SPO22, hits give low values 1.01 | locus YIL125W, strain kgd1, hits give low values 0.994 | locus YIR030C, strain dcg1, hits give low values 0.984 | locus YJL092W, strain hpr5, hits give low values 0.98 | locus YJL095W, strain BCK1 (second series), hits give low values 0.988 | locus YJL095W, strain BCK1, hits give low values 0.961 and 1 | locus YJL115W, strain asf1, hits give low values 0.98 | locus YJL129C, strain trk1, hits give low values 0.984 | locus YJL134W, strain LCB3, hits give low values 0.984 | locus YJL154C, strain vps35, hits give low values 0.978 | locus YJL164C, strain tpk1, hits give low values 0.987 | locus YJL166W, strain qcr8, hits give low values 1.01 | locus YJL168C, strain set2, hits give low values 0.988 | locus YJL187C, strain SWE1 (second series), hits give low values 0.972 | locus YJL187C, strain SWE1, hits give low values 0.983 | locus YJR043C, strain POL32, hits give low values 1.03 | locus YJR066W, strain TOR1, hits give low values 0.973 | locus YKL009W, strain mrt4, hits give low values 0.974 | locus YKL068W, hits give low values 0.983 | locus YKL085W, strain MDH1 (second series), hits give low values 1 | locus YKL085W, strain MDH1, hits give low values 1 | locus YKL160W, strain elf1, hits give low values 1.03 | locus YKR001C, strain vps1, hits give low values 0.996 | locus YKR026C, strain gcn3, hits give low values 0.989 | locus YKR091W, strain srl3, hits give low values 0.991 | locus YLL001W, strain dnm1, hits give low values 1.01 | locus YLL026W, hits give low values 0.991 | locus YLL041C, strain sdh2, hits give low values 0.985 | locus YLR027C, strain aat2, hits give low values 0.995 | locus YLR039C, strain RIC1, hits give low values 1.15 | locus YLR058C, strain SHM2, hits give low values 0.992 | locus YLR102C, strain apc9, hits give low values 0.999 | locus YLR113W, strain HOG1, hits give low values 1.01 | locus YLR221C, strain rsa3, hits give low values 1.04 | locus YLR258W, strain gsy2, hits give low values 1.01 | locus YLR262C, strain YPT6 (second series), hits give low values 1.03 | locus YLR262C, strain YPT6, hits give low values 1.09 | locus YLR268W, strain sec22, hits give low values 0.992 | locus YLR320W, strain mms22, hits give low values 1.05 | locus YLR330W, strain CHS5, hits give low values 0.987 | locus YLR342W, strain FKS1 (second series), hits give low values 1.01 | locus YLR342W, strain FKS1, hits give low values 0.989 | locus YLR357W, strain rsc2, hits give low values 0.96 | locus YLR370C, strain arc18, hits give low values 1.01 | locus YLR371W, strain rom2, hits give low values 1 | locus YLR384C, strain iki3, hits give low values 0.994 | locus YLR418C, strain cdc73, hits give low values 0.956 | locus YML016C, strain PPZ1, hits give low values 0.983 | locus YML032C, strain rad52, hits give low values 1.02 | locus YML120C, strain ndi1, hits give low values 1.01 | locus YML124C, strain tub3, hits give low values 1.02 | locus YMR058W, strain fet3, hits give low values 0.978 | locus YMR078C, strain ctf18, hits give low values 0.98 | locus YMR125W, strain sto1, hits give low values 0.961 | locus YMR129W, hits give low values 0.977 | locus YMR205C, strain PFK2, hits give low values 1.03 | locus YMR223W, strain ubp8, hits give low values 0.968 | locus YMR231W, strain pep5, hits give low values 0.996 | locus YMR263W, strain SAP30, hits give low values 0.971 | locus YMR307W, strain GAS1, hits give low values 1.14 | locus YNL067W, strain RPL9B, hits give low values 0.974 | locus YNL071W, strain lat1, hits give low values 0.983 | locus YNL183C, strain NPR1, hits give low values 0.964 | locus YNL209W, strain ssb2, hits give low values 0.988 | locus YNL233W, strain BNI4, hits give low values 0.975 | locus YNL248C, strain rpa49, hits give low values 0.98 | locus YNL250W, strain rad50, hits give low values 0.969 | locus YNL271C, strain bni1, hits give low values 0.984 | locus YNL298W, strain CLA4, hits give low values 0.985 | locus YNL307C, strain MCK1, hits give low values 0.992 | locus YNL322C, strain KRE1 (second series), hits give low values 1.01 | locus YNL322C, strain KRE1, hits give low values 1.01 | locus YNR049C, strain mso1, hits give low values 0.989 | locus YNR052C, strain pop2, hits give low values 0.984 | locus YOL006C, strain TOP1, hits give low values 0.946 | locus YOL012C, strain htz1 0.957 | locus YOL147C, strain pex11, hits give low values 0.986 | locus YOR001W, strain rrp6, hits give low values 0.937 | locus YOR061W, strain CKA2, hits give low values 1 | locus YOR069W, strain VPS5, hits give low values 0.992 | locus YOR070C, strain gyp1, hits give low values 0.998 | locus YOR080W, strain dia2, hits give low values 1 | locus YOR083W, strain WHI5, hits give low values 1.04 | locus YOR106W, strain vam3, hits give low values 1.03 | locus YOR136W, strain idh2, hits give low values 0.983 | locus YOR144C, strain elg1, hits give low values 0.983 | locus YOR184W, strain ser1, hits give low values 1.01 | locus YOR231W, strain MKK1, hits give low values 1.01 | locus YOR265W, strain rbl2, hits give low values 1.01 | locus YOR270C, strain vph1, hits give low values 0.999 | locus YOR290C, strain snf2, hits give low values 0.93 | locus YOR316C, strain cot1, hits give low values 0.985 | locus YPL051W, strain arl3, hits give low values 1.02 | locus YPL055C, strain LGE1, hits give low values 0.994 | locus YPL078C, strain atp4, hits give low values 1.02 | locus YPL106C, strain sse1, hits give low values 0.985 | locus YPL240C, strain hsp82, hits give low values 1.01 | locus YPL241C, strain CIN2, hits give low values 0.991 | locus YPL256C, strain CLN2, hits give low values 1.02 | locus YPR119W, strain clb2, hits give low values 0.986 | locus YPR141C, strain kar3, hits give low values 0.965 | locus YPR163C, strain tif3, hits give low values 0.987 | locus YPR167C, strain met16, hits give low values 0.99 | strain wtn01, hits give low values 0.974
